Laboratory results reported in PubChem BioAssay (NCI).
This is part of a sample that, as a whole, favours compounds with a hit. Of some 79,000 tested, about 15% had one in any assay. A number with no mark means an inactive call. Calls of active or inactive are those of the source. No stated cut-off is given here; in the data, active means growth inhibition above about 70%; inactive means the rest.

Test: NCI Yeast Anticancer Drug Screen. Data for the rad14 strain (AID 159);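 further: 0% = growth of vehicle-treated control cultures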
Details: S. cerevisiae rad14 strain growth inhibition, hits give high values
Procedure: Growth inhibition of yeast strains with defined genetic alterations is measured as a screen for potential anti-cancer activity. Selected strains with alterations in DNA damage repair or cell cycle control were exposed to compounds and growth inhibition was measured relative to vehicle treated controls. The strain used in this assay is rad14

Compound | growth inhibition (at 1.2 µM) | growth inhibition (at 3.7 µM) | growth inhibition (at 11.0 µM) | growth inhibition (at 33.0 µM) | growth inhibition (at 100.0 µM)
CCN(CC)CCN1C(=O)c2cccc3cc(OC)cc(c23)C1=O | -10% | 1% | -9% | -6% | 3%
c1ccc(-c2nc3cccnc3s2)cc1 | -3% | 0% | -2% | 1% | 5%
O=C1C=CC(=O)c2c(O)c(Nc3ccc(OC(F)(F)F)cc3)c(Cl)c(O)c21 | 2% | 4% | 6% | 32% | 92% (active)
O=C(OCC=C1CCCC1)c1cc([N+](=O)[O-])cc([N+](=O)[O-])c1 | -2% | 1% | 12% | 71% (active) | 97% (active)
Cn1ccnc1Oc1ccc(Cl)cc1 | -5% | 4% | 26% | 46% | 98% (active)
Cc1ccc(-n2cc(-c3ccc(Cl)cc3)c(C#N)c2N)cc1 | -1% | 1% | -1% | -12% | 5%
C[C@@H]1C[C@H]2[C@@H]3CCC4=CC(=O)C=C[C@]4(C)[C@@]3(Cl)[C@@H](Cl)C[C@]2(C)[C@@]1(O)C(=O)COP(=O)(O)O | -1% | 0% | -2% | -2% | 1%
CCCCCCCCCCCCCCCCCCN(C)CC(COP(=O)([O-])OCC[N+](C)(C)C)OC (stereo not given) | 2% | 4% | 98% (active) | 99% (active) | 99% (active)
